Assay outcomes as filed in PubChem.
Only some compounds are listed: those with a hit (about 0.81% of all), similar ones and a draw of the others.
LRH-1 inv ag: NR5A2 inverse agonism in reporter assay; AID 602396; 360,000 compounds, 0.13% hits; inhibition, % at 3.6 µM; HEK293T StAR-luciferase reporter, LRH-1 transfected, 24 h;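 active = inhibition above the mean inhibition of all tested compounds plus 3 SD, cut at about 73% in these data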;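 also: 0% = DMSO wells and 100% = reporter-only cells lacking LRH-1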
Target sequence (O00482 whole entry, looked up): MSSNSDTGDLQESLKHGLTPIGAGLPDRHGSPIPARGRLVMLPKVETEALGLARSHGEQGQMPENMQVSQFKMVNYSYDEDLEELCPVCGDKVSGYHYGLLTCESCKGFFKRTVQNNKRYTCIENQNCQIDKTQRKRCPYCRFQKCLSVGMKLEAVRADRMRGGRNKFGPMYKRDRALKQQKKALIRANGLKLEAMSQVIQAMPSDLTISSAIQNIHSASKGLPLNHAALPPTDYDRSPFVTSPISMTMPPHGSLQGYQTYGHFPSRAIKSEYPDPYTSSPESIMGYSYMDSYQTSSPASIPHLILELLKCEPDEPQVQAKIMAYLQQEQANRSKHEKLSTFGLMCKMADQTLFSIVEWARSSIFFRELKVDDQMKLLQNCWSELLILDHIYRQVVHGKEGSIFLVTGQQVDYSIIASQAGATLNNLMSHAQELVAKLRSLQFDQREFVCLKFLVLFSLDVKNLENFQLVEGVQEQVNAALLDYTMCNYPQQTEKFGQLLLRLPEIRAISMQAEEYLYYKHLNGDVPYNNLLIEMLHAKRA
NCOA3 inh: inhibits human SRC3 coactivator; HEK293 GAL4-SRC3 luciferase reporter, luminescence; inhibition, % at 3.6 µM; 360,000 compounds, 0.17% hits; AID 588352;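 active = inhibition above a per-campaign cutoff, the mean of all compounds plus 3 SD, cut at about 60% in these data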;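 also: 0% = DMSO-treated cells and 100% = gossypol-treated cells at 36 µM; higher means less SRC3-driven luciferase light from the GAL4 reporter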
NR2F2 inh: blocks human COUP-TFII nuclear receptor; HEK293T NGFI-A luciferase reporter, luminescence; inhibition, % at 8.6 µM; 370,000 compounds, 0.7% hits; P24468;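 active = inhibition above a per-plate cutoff, mean inhibition of test wells between control levels plus 3 SD, cut at about 38% in these data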;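 also: cells cotransfected with COUP-TFII expression vector driving the NGFI-A reporter; 0% = median of COUP-TF2 test wells and 100% = reporter-only cells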
NCOA2 inhibitor: inhibits human steroid receptor coactivator 2 | AID 651957 | Q15596 | 370,000 compounds, 0.17% hits | HEK293 GAL4-SRC2 luciferase reporter, luminescence | inhibition, % at 9 µM;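 active = inhibition above the mean inhibition of all tested compounds plus 3 SD, set per campaign, cut at about 52% in these data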;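 also: 0% = DMSO treated cells and 100% = cells given Gossypol at 36 µM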
SRC1 inh: inhibits human SRC1 coactivator. HEK293 GAL4-SRC1 luciferase reporter, luminescence. 360,000 compounds, 0.12% hits. inhibition, % at 3.6 µM;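 active = inhibition above the campaign mean plus 3 SD, with each screening campaign given its own cutoff, cut at about 60% in these data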;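 also: 0% = DMSO treated cells and 100% = gossypol at 36 µM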
VP16 Luc counter: counter-screen for COUP-TFII antagonists: inhibitors of VP16; shares compounds with NR2F2 inh; HEK293 Gal4-VP16 luciferase reporter, luminescence; inhibition, % at 8.5 µM; 2,500 compounds, 25% hits; AID 687007; in the data active = inhibition above about 13%
COUP-TFII conf: confirmation of human COUP-TFII (NR2F2) inhibitors | shares compounds with NR2F2 inh | inhibition, % at 8.5 µM | 2,500 compounds, 45% hits | AID 687008 | HEK293 NGFI-A luciferase reporter, luminescence;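 active = mean inhibition over three repeats above a set limit taken from the earlier primary screen, cut at about 38% in these data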;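 also: 100% = cells given the luciferase reporter alone without the COUP-TF2 vector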
* hit, by the source's call; · = no result shown.

SMILES	LRH-1 inv ag	NCOA3 inh	NR2F2 inh	NCOA2 inhibitor	SRC1 inh	VP16 Luc counter	COUP-TFII conf
COc1ccc(C(=O)OCCN2CCN(C3CN(Cc4cn(Cc5ccccc5C(F)(F)F)nn4)S(=O)(=O)C3)CC2)cc1OC (centres undefined)	·	·	48*	14	·	0	17
Cc1ccc(/C=C/c2ccc(N(C)C)cc2)[n+](C)c1	59	49	65*	-15	42	-6	55*
CCc1nc(NCc2ccccn2)c2oc3ccccc3c2n1	26	26	39*	18	12	-14	15
Cc1cc(Cl)c(S(=O)(=O)N2CCN(c3ccccn3)CC2)cc1OCC(=O)NC1CCCCC1	6	12	43*	34	12	1	7
CCS(=O)(=O)Nc1ccc2c(c1)C(=O)N(C)[C@@H]1CC[C@H](CC(=O)NCCCN3CCOCC3)O[C@H]1CO2	·	·	-25	-17	·	·	·
COc1ccc(-n2c(COc3ccc(Cl)cc3)nnc2SCC(=O)c2ccc(-c3ccccc3)cc2)cc1	·	·	1	-21	·	·	·
COc1ccc(CN(C)C(=O)c2cccc(NC(=O)CC3SC(N4CCCCC4)=NC3=O)c2)c(OC)c1 (centres undefined)	19	45	58*	27	13	0	44*
CC(=O)/C(N=Nc1ccc2c(c1)OCCO2)=C(\C)O	35	57	68*	45	43	-122	-36
Cc1ccc(N/C(N)=N/c2nc3c(c(=O)[nH]2)CCCC3)c(C)c1	4	4	7	-5	-19	·	·
COc1cccc(C2=NCCc3cc4c(cc32)OCO4)c1OC	10	7	-15	14	6	·	·
CN(C)S(=O)(=O)c1ccc(C(=O)NC2CCCc3ccccc32)cc1 (centres undefined)	8	14	63*	-7	-5	-3	-2
CC1(C)CC(N2CCCCC2)=CC(=[N+]2CCCCC2)C1	56	48	67*	11	43	9	51*
CCCCN1CCN(C(=O)c2ccc(CNC(=O)c3cccc(Br)c3)cc2)CC1	·	·	5	-19	·	·	·
CCCC1CCC2(CC1)CCC2OC(=S)NCc1ccc(Cl)cc1 (centres undefined)	·	·	-2	·	·	·	·
C#CC[N+](C)(C)CCCCCCCCCCCC	53	59	41*	31	39	1	30
C=C1C(=O)O[C@@H]2C[C@@H](C)[C@@H]3C=CC(=O)[C@@]3(C)[C@@H](OC(C)=O)[C@H]12	·	·	86*	83*	·	94*	105*
Cc1ccc(-n2nc3c(=O)n(C(C)C(=O)NCc4ccccc4Cl)nc(C)c3c2C)cc1 (centres undefined)	27	-4	47*	12	-11	5	39*
Cc1cccc(NS(=O)(=O)c2ccc(NC(=O)N3CCCCC3)cc2)c1	23	30	48*	20	13	2	16
C[C@H]1[C@H](NC(=O)c2ccc(C(C)(C)C)cc2)CC[C@@]23CCCN2C(=O)CCC[C@@H]13	·	·	32	·	·	·	·
Cc1nn(Cc2ccc(Cl)cc2)c(C)c1NC(=O)c1cc(C(C)C)on1	42	16	44*	-9	16	4	22
CC12CCC(=O)C=C1CCC1C2CCC2(C)C(c3csc(N)n3)CCC12 (centres undefined)	27	19	57*	38	23	9	45*
O=C(NNC1=Nc2ccccc2SC1)c1cccc([N+](=O)[O-])c1	7	31	17	9	7	·	·
Cc1cc(NC(=O)c2ccc(Cn3nc(C)c(Br)c3C)o2)no1	-3	11	1	2	14	·	·
Cc1ccc(NC(=O)c2cc(S(=O)(=O)N3CCOCC3)cs2)cc1	-3	2	16	11	-3	·	·
COc1c(C(CC(C)C)OC(C)=O)ccc2c1C(=O)OCc1cc(C)cc(O)c1O2 (centres undefined)	12	16	49*	12	12	0	8
SMILES	LRH-1 inv ag	NCOA3 inh	NR2F2 inh	NCOA2 inhibitor	SRC1 inh	VP16 Luc counter	COUP-TFII conf
O=C(Nc1ccccc1C(=O)O)c1ccc(Cl)c(S(=O)(=O)N2CCOCC2)c1	-9	-10	6	16	-14	·	·
CN1CCN(c2ccc(NC(=O)N3CCc4ccccc43)cc2)CC1	35	53	62*	37	57	-11	63*
CCOC(=O)N1CCN(C(=O)C[C@@H]2C(=O)N3CCCC4=C3[C@@]2(C(=O)OC)CCCC4)CC1	·	·	13	2	·	·	·
Cc1ccc(S(=O)(=O)C(NC(=O)c2ccccc2)=C(Cl)Cl)cc1	3	-1	17	52	-1	·	·
Cc1cc(C)cc(C(=O)NC(=S)Nc2ccc(-c3cc4ccccc4oc3=O)cc2)c1	10	26	39*	46	14	18*	24
COc1cccc2c1C(=O)c1c(O)c3c(c(O)c1C2=O)CC(O)(C(=O)CO)CC3OC1CC(N(C)C)C(O)C(C)O1 (centres undefined)	97*	85*	45*	58*	79*	28*	27
O=C(NC1CCN(Cc2ccccc2)CC1)c1cccc(NS(=O)(=O)c2ccc(Br)cc2)c1	-1	6	18	11	7	·	·
COc1ccc(-c2nc(NC(C)=O)sc2-c2ccc(OC)cc2)cc1	17	14	-6	-14	2	·	·
CCCCN(CCCNC(=O)c1ccc2c(c1)NC(=O)CN2C)c1ccccc1	-15	-2	45*	13	5	8	14
CS(=O)(=O)Nc1ccc(N2CCN(c3ccc(C(F)(F)F)cn3)CC2)nc1	9	14	43*	16	1	-3	11
COc1cccc(N2CCN(c3ncnc4c3cnn4-c3ccc(C)cc3C)CC2)c1	64	79*	97*	69*	44	27*	91*
COc1ccccc1CCNC(=O)C(C)n1nc(C)c2c(C)n(-c3ccccc3)nc2c1=O (centres undefined)	17	1	2	-12	-10	·	·
CCCN(CC1CC1)C(=O)CSc1nnc(-c2ccncc2)n1-c1ccc(OC)cc1	·	·	3	-18	·	·	·
O=C(Nc1ccccc1)c1ccc(F)c(S(=O)(=O)N2CCOCC2)c1	-18	7	-2	-61	-3	·	·
CCC1(C)Cc2c(sc(NC(=S)NC(=O)c3ccccc3)c2C#N)CO1 (centres undefined)	-8	-27	-11	-13	-29	·	·
O=C(Nc1cccc(NC(=O)c2cccnc2)c1)c1ccccc1	20	13	-9	-5	-3	·	·
COc1c(C(O)CC(C)C)ccc2c1C(=O)OCc1cc(C)cc(O)c1O2 (centres undefined)	12	15	38*	8	17	2	19
CNC(=O)c1cc(Oc2ccc(NC(=O)Nc3ccc(Cl)c(C(F)(F)F)c3)cc2)ccn1	43	40	72*	65*	32	15*	48*
CCN(CC)CCNc1ccc(CO)c2oc3cc(Cl)ccc3c(=O)c12	13	-13	-2	-49	14	·	·
c1ccc(-c2csc3ncnc(NCC4COc5ccccc5O4)c23)cc1 (centres undefined)	56	39	65*	32	15	16*	82*
